Source: PubChem BioAssay
Compounds with a hit are over-represented: about 6.8% of the library has one in this group of screens.
TSG101-PTAP inh – blocks PTAP/TSG101 interaction to inhibit HIV-1 budding. Q99816. Fluorescence polarization, FITC-PTAP peptide / Tsg101 binding. Potency, µM (doses to about 115 µM), for the others: at the highest dose activity change, negative = inhibition, most hits filed as inhibitors. 340,000 tested, under 10 active. AID 493005; active = well fitted inhibition curve with a large enough effect in the main read-out, with a control signal flat, not every such curve was filed as active; inconclusive = small, poorly fitted or top-dose-only effect, or effect the other way, or a change in a side signal; inactive = no such curve, though single readings can be large or run the other way; also: % of control where 0% means no effect
Target sequence (Q99816 whole entry, looked up): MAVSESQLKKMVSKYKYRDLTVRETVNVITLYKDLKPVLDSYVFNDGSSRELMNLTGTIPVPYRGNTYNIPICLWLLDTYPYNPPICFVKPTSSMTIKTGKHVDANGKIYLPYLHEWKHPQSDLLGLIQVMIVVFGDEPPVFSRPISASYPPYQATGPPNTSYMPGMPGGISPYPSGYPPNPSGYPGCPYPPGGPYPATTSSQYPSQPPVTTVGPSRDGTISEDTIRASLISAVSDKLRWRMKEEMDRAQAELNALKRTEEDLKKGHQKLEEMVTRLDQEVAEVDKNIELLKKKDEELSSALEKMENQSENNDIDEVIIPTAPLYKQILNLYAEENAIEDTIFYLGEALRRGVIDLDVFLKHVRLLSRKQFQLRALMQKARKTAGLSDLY
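Compounds were pin-transferred onto Tsg101 binding domain (10 uM final) in HEPES pH 7.5 buffer, then FITC-PTAP peptide was added at 50 nM final. After 20 min at RT, polarization reported peptide displacement across a qHTS concentration series.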
KB-3-1 cytotox – KB-3-1 parental cell cytotoxicity | actives 1.4% (n = 400,000) | KB-3-1 viability, CellTiter-Glo ATP luminescence, 72 h | AID 1347075 | Potency, µM (titrated, usually from 46.1 µM), hits mostly cytotoxic; also: % is scaled to controls: 0 for no effect and ±100 for the full control effect; nearly all actives have a fitted effect of over 60% in size
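Luminescent ATP read-out (CellTiter-Glo) measures survival of drug-naive KB-3-1 cells after 72 h compound exposure at 37 °C. Titration series was screened from lowest to highest concentration, with DMSO vehicle plates as background controls.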
MCF10A rerep – inducers of DNA re-replication in MCF 10A breast cells | Potency, µM (series often up to 46.1 µM), for inactives: top-dose activity, positive = re-replication, usual class: activators | AID 624296 | actives 2.9% (n = 350,000) | MCF 10A DNA re-replication, Hoechst nuclear intensity, 48 h; also: % of control where 0% means no effect; nearly all actives have a fitted effect of over 50% in size
SW480 rerep – DNA re-replication induction in SW480 cells | SW480 DNA re-replication, Hoechst DNA content imaging, 48 h | Potency, µM (top dose mostly 46.1 µM), inactives show at the top dose re-replication activation, most hits filed as activators | actives 1.8% (n = 340,000) | AID 624297; also: % of control where 0% means no effect; nearly all actives have a fitted effect of over 55% in size
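Readout is total intensity of Hoechst-stained nuclei, excited at 405 nm and collected at 500-530 nm. Compound treatment lasted 48 hr at 37 C in 5% CO2 before staining.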
PINK1 expr mod – modulators of PINK1 expression; PINK1 immunofluorescence, high-content cytometry, 24 h; Potency, µM (series often up to 76.6 µM), inactives show at the top dose activation (PINK1 increase), most hits filed as activators; actives 0.2% (n = 410,000); AID 624263; active = well fitted activation curve with a large enough effect; inconclusive = small, poorly fitted or top-dose-only effect; cell line not stated here; also: % of control where 0% means no effect; nearly all actives have a fitted effect of over 65% in size
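Compound titrations (5 concentrations, 24 h) on a stable cell line; DMSO and CCCP controls. Endpoint: fixed-cell PINK1 immunofluorescence with mitochondrial, cell and nuclear markers, scanned by microplate cytometer.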
KB-V1 cytotox – kills drug-selected multidrug resistant KB-V1 cells; AID 1347076; KB-V1 MDR cells viability, CellTiter-Glo, 72 h; Potency, µM (doses to about 46.1 µM), actives largely listed as cytotoxic; actives 3.4% (n = 400,000); also: % is scaled to controls: 0 for no effect and ±100 for the full control effect; nearly all actives have a fitted effect of over 60% in size
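Cytotoxicity toward P-gp-expressing KB-V1 cells was determined as loss of CellTiter-Glo luminescence after 72 h at 37 degrees C. Compounds were tested in quantitative HTS format across a concentration range, with curves fitted to normalized data.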
Numbers without * were called inactive; i = inactive; ? = inconclusive; . = no result shown; ! = a repeat was not active; [ ] = another dose, or the depositor's remark. Unless noted, calls follow the shape of the dose curve; as a rule, active = well fitted curve in the direction sought with a large enough effect; inconclusive = small, poorly fitted or top-dose-only effect, or another doubt; inactive = no such curve, though single readings can be large; an effect the other way counts as inactive or inconclusive. Potency is read from the fitted curve at half-maximal effect.

SMILES	TSG101-PTAP inh	KB-3-1 cytotox	MCF10A rerep	SW480 rerep	PINK1 expr mod	KB-V1 cytotox
Cc1ccc(NC(=O)CSc2nn(-c3ccccc3)c(=S)s2)cc1S(=O)(=O)N(C)C	-2%	?	15%	-3%	1%	6.5µM*
CCOc1ccc2nc(NS(=O)(=O)Cc3ccccc3)sc2c1	-7%	?	0.23µM*	?	3%	?
COc1cccc(N2C(=O)CSC23C(=O)N(CC(=O)Nc2cc(C)ccc2C)c2ccccc23)c1 (stereo not drawn)	.	i	.	.	2%	i
CCOc1cccc(CC(=O)N2CCc3c([nH]c4ccccc34)C2c2ccc(SC)cc2)c1OCC (stereo not drawn)	.	i	.	.	2%	i
COc1cc(C(=O)Nc2cccc(-c3nc4ncccc4o3)c2C)cc(OC)c1OC	1%	i	0%	-3%	8%	i
CCC(=O)c1ccc(N2CCN(C(=O)c3cccs3)CC2)c(F)c1	-1%	i	6.5µM*	?	0%	i
CCN(CC#CCC(O)(c1ccccc1)c1ccccc1)C(C)C	-4%	i	16%	-4%	0%	i
O=C(CCC1N=C2c3ccccc3N=C(SCC(=O)Nc3cccc(Cl)c3)N2C1=O)NCc1ccco1 (stereo not drawn)	.	i	.	.	1%	i
Cc1ccc(-c2nc3sc(CCNC(=O)c4ccc(C)c(C)c4)c(C)n3n2)cc1	.	i	.	.	2%	i
COc1ccc(NC(=O)COc2cc(C)cc(C)c2)cc1S(=O)(=O)N1CCCCC1	-5%	?	21µM*	5.8µM*	5%	18µM*
CCOc1cc(C(=S)N2CCOCC2)ccc1OS(=O)(=O)c1ccccc1	0%	i	?	1%	-1%	2.3µM*
COC(=O)c1c(-c2cccs2)csc1NC(=O)c1cc(OC)cc(OC)c1	.	i	.	.	14%	i
O=C(Nc1cccc(Cl)c1)Nc1nnc(CC2=CCCCC2)s1	-5%	23µM*	?	-4%	?	i
COC(=O)c1ccc(-n2ccnc2)cc1	-3%	?	0%	1%	11%	i
CCN(CC)CCC(=O)N1c2ccccc2Sc2ccc(Cl)cc21	-2%	i	30µM*	14µM*	2%	?
COc1ccc(CN2C(=O)c3cccc4cccc(c34)C2=O)cc1	-1%	i	-4%	18µM*	11%	i
COc1cc(Cl)c(NC(=O)CCc2nc3cccnc3n2-c2ccccc2)c(OC)c1	.	i	.	.	0%	i
CCOc1cc(NS(=O)(=O)c2ccc(Cl)cc2)c(OCC)cc1NC(=O)CC(C)C	-9%	i	-5%	6%	-1%[38.3 µM]	11µM*
CC1CC1C(=O)Nc1ccc(S(=O)(=O)N2CCCCC2)cc1 (stereo not drawn)	0%	i	15%	-12%	13%	10µM*
O=C(C[N+]12CN3CN(CN(C3)C1)C2)c1ccc(Cl)cc1	.	i	.	.	2%	i
CN1C(=O)c2ccccc2Sc2ccc(C(=O)O)cc21	-3%	i	-5%	-2%	4%	i
CC(=O)c1nn(-c2ccccc2)cc1C(=O)c1ccc(Br)cc1	-1%	i	?	?	4%	i
COCC(=O)Nc1cc(C(=O)N2CCCC2c2nccs2)c2c(c1)nc(-c1ccncc1)n2C (stereo not drawn)	.	.	.	.	1%	.
Cc1cccc(OCC(=O)OCC(=O)Nc2sccc2C(N)=O)c1	4%	i	-4%	-3%	-1%	i
N#C/C(=C(\O)Cc1ccccc1)c1nc2ccccc2[nH]1	-2%	?	17%	?	2%	i
SMILES	TSG101-PTAP inh	KB-3-1 cytotox	MCF10A rerep	SW480 rerep	PINK1 expr mod	KB-V1 cytotox
CCOC(=O)C(C(C)=O)c1c(Br)c(O)c(O)c2c(C(=O)c3ccc(C)cc3)coc12 (stereo not drawn)	.	i	?	?	?	21µM*
CCCCCCCC/C=C\CCCCCCCCN	.	.	-3%	1%	.	.
Cc1ccc(Nc2nc(-c3ccc(S(=O)(=O)N4CCCC4)cc3)cs2)cc1C	-6%	7.3µM*	?	13%	5%[38.3 µM]	2.6µM*
CCCCN1CC(c2nc3ccccc3n2CCCCOc2cccc(C)c2C)CC1=O (stereo not drawn)	.	i	.	.	0%	18µM*
Cc1c(Cl)cccc1NC(=O)Cn1cnc2nc3c(cc2c1=O)CCCC3	.	i	.	.	-1%	?
Cc1cccc(NS(=O)(=O)c2cccc(C(=O)NCC(c3ccc(F)cc3)N3CCOCC3)c2)c1 (stereo not drawn)	0%	?	11%	1%	3%	21µM*
CN=C1SC(CC(=O)Nc2ccccc2F)C(=O)N1C (stereo not drawn)	0%	i	-3%	-7%	1%	i
c1ccc(CN2CCC(N3CCN(Cc4ccc5c(c4)OCO5)CC3)CC2)cc1	-1%	i	21µM*	-1%	2%	?
COc1ccc(C(C)C)cc1S(=O)(=O)n1cnc(C)c1	-12%	i	?	21µM*	15%[38.3 µM]	i
Cc1ccc(NC(=O)Cn2c(-c3nonc3N)nc3ccccc32)c(Br)c1	.	.	.	.	4%	.
CC(C)CCn1c(=O)[nH]c2ccccc21	1%	i	0%	2%	3%	i
CC(NC(=O)c1cc(-c2ccc3c(c2)OCO3)nc2ccccc12)C(C)(C)C (stereo not drawn)	1%	i	?	7%	13%	16µM*
CCOc1ccccc1NC(=O)CCc1c(C)nc2c(c(C)nn2-c2ccccc2)c1C	.	i	.	.	2%	i
CCCN1C(=O)c2ccccc2NC1c1ccc(OC)c(COc2cccc(C)c2C)c1 (stereo not drawn)	.	?	.	.	0%	?
CSc1cccc(NS(=O)(=O)c2cn(C)c(C)n2)c1	.	i	.	.	-4%	i
O=C(N/N=C/c1ccc2c(c1)OCO2)c1cc(-c2ccc(F)cc2)nc2ccccc12	-1%	?	3.7µM*	?	17%	8.2µM*
CCn1c(SCC(=O)N2CCN(c3cccc(Cl)c3)CC2)nc2ccccc2c1=O	-7%	i	?	-3%	8%	9.2µM*
CCOC(=O)C(=Cc1ccc(Br)cc1)C(=O)OCC	-13%	?	1.6µM*	7.3µM*	-2%	16µM*
CCCCn1c(/N=C/c2c[nH]c3ccccc23)nc2ccccc21	-3%	i	12µM*	18µM*	10%[38.3 µM]	i
Cc1nc2nc(NCc3ccc(Cl)cc3)[nH]n2c(=O)c1Cc1ccccc1	.	i	.	.	-1%	i
